# Bioassay records as filed in PubChem.
# Most compounds without a hit are left out; they make up all but 6% or so of the library.
# DRD3 agonist – activates the human D3 dopamine receptor; P35462; D3R DiscoveRx beta-arrestin cells, luminescence, 90 min; max activation, %; 410,000 tested, 0.58% active; AID 652048; in the data active means max activation above about 30%; further: 0% is about no effect
# Target sequence (P35462 whole entry, looked up): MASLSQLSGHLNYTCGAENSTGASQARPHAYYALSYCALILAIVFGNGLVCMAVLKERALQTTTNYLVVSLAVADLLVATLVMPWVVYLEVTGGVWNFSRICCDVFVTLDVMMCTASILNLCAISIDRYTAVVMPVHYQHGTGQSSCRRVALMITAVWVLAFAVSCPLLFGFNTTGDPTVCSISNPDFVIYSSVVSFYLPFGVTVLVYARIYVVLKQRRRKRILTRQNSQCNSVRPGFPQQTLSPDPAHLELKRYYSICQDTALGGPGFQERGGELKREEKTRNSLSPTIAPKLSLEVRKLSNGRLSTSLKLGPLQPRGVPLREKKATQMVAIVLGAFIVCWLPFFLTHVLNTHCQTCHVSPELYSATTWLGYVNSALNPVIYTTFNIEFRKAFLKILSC
#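 Agonist-mode cell screen: cells plated at 1500/well and incubated overnight at 37 °C, then exposed to library compounds for 90 min at 37 °C. Detection reagent was added for 30–60 min at room temperature, and luminescence was read.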
# D1 potentiator – human D1 dopamine receptor positive modulation | HEK293 TREx D1 cells, calcium flux, dopamine EC20 potentiation | potentiation, % at 10 µM | 360,000 tested, 0.036% active | AID 504651; in the data active means potentiation above about 30%; further: 0% is about no effect
# D1 ag – agonists of human D1 dopamine receptor; P21728; HEK293 T-REx D1 cells, calcium flux, agonist mode; activation, % at 2 µM; 360,000 tested, 1% active; AID 504660; in the data active means activation above about 30%; further: 0% is about no effect
#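 Inducible HEK293 T-REx D1 cells, force-coupled to calcium signalling, were plated at 4000 cells/well with tetracycline and held overnight at 30 C. After no-wash calcium dye loading, compound-evoked calcium rise over 180 s flagged agonists.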
# D1 antagonist – blocks dopamine activation of the human D1 receptor; HEK293 TREx D1 cells, calcium flux, dopamine EC80; active compounds read low; activity change, negative = inhibition, % at 10 µM; 360,000 tested, 3.2% active; AID 504652; in the data active means activity change below about -30%; further: on the % scale 0 is the no-effect control and ±100 the full control effect
#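 Calcium flux readout: force-coupled, inducible Hek293 Trex D1 line, cells induced overnight at 30 C with tetracycline, dye-loaded 30–90 min at RT. Antagonism scored against EC80 dopamine challenge given 180 s after compound.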
# D3 antag – blocks the human D3 dopamine receptor. max response, negative = inhibition, %. D3R cells, DiscoveRx beta-arrestin luminescence, antagonist mode; active compounds read low. AID 652054. P35462. 360,000 tested, 2.5% active; in the data active means max response below about -50%; inconclusive means no clear call, values can overlap the other calls; further: on the % scale 0 is the no-effect control and ±100 the full control effect
#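 Cells plated overnight at 1500 cells/well, then exposed to library compounds with dopamine controls for 90 minutes at 37 degrees C. DiscoveRx reagent added for 30–60 minutes at room temperature; luminescence read, quantitative HTS format.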
# * marks the source's active call; other numbers are inactive results; ? = inconclusive; / = no result given; ! = not active in a repeat.
SMILES,DRD3 agonist,D1 potentiator,D1 ag,D1 antagonist,D3 antag
COc1cc(SC)ccc1C(=O)NCCOc1c(C)cc(C)cc1C,-3,-1,22,15,-83*
Fc1ccc(CN2CCCN(C(=S)Nc3ccc(F)cc3)CC2)cc1,-14,-2,9,-6,-59*
CCOc1cc(N2CCOCC2)c(OCC)cc1NC(=O)CCC1CCCC1,1,-6,2,-31*,0
CC(C)(C)OC(=O)NCCc1nnc(SCc2ccccc2)o1,2,9,1,8,-1
COc1ccc(NS(=O)(=O)c2cccc(C(=O)N(C)Cc3cccs3)c2)cc1,-3,-8,17,-25,6
C[C@H](CCCC/C=C/C(=O)O)O[C@@H]1O[C@@H](C)[C@H](O)C[C@H]1O,44*,1,0,/,3
CCCCNc1c(-c2cccc(SC3CCCCC3)c2)nc2ccc(Cl)cn12,69*!,-3,1,-1,88
CCOC(=O)C[C@@H]1OC[C@H](CO)N1S(=O)(=O)c1ccc(C)cc1,2,/,/,/,6
O=C(CSc1nc(=O)n(Cc2ccco2)c2c1CCC2)Nc1cccc(F)c1,3,-2,-2,/,/
CC(C)CC1Nc2ncnc(N3CCN(c4ccccc4)CC3)c2N(Cc2ccc(Br)cc2)C1=O (configuration not stated),0,4,3,-2,0
CCOC(=O)C1CSC(CC(=O)Nc2ccc(OC(F)(F)F)cc2)C(=O)N1 (configuration not stated),-1,-4,2,-32*,-4
COc1cc(OC)c(OC)cc1CCC(C)NCCC(c1ccccc1)c1ccccc1 (configuration not stated),0,-7,78*,-15,-71*
Oc1ccc(N=Nc2ccccc2C(F)(F)F)c2cccnc12,-17,-8,1,4,-124*
CC[C@H](C)C(C(=O)N1CCN(C(=O)OC(C)(C)C)CC1)n1cc(C(CC(C)C)NC(=O)OC(C)(C)C)nn1 (some centres not stated),6,0,4,2,21
CCCCCCSc1ccc(-c2nc3ccc(C)cn3c2NCc2ccccc2)cc1OC,19,-9,2,13,94
COc1ccc(OC)c(C(O)c2coc3ccc(O)c(CN4CCOCC4)c23)c1 (configuration not stated),-14,-4,6,-30*,-9
CCC(c1nnnn1Cc1ccccc1)N1CCN(c2ccc(OC)cc2)CC1 (configuration not stated),-3,-4,0,10,-4
C/C(=N\Nc1ccc([N+](=O)[O-])cc1)c1ccc(N2CCOCC2)cc1,-7,-2,39*,-1,-9
Cc1cccc(/N=C/c2ccccn2)n1,5,/,/,/,4
CCOCCCNC(=O)Cn1nc(CC)n2c(cc3c(OC)cccc32)c1=O,-13,-5,1,-30*,/
CCC(Cc1c(I)cc(I)c(O)c1I)C(=O)O (configuration not stated),6,/,/,/,/
CC(C)CC1Nc2ncnc(N3CCN(c4ccccc4)CC3)c2N(Cc2ccccc2)C1=O (configuration not stated),-12,-3,1,2,-78*!
CCOC(=O)[C@H](CCc1ccccc1)N[C@@H](C)C(=O)N1CCC[C@H]1C(=O)O,-9,-2,-1,19,0
CC(=Nc1ccc(Br)cc1)c1sc2ccccc2c1O,5,1,62*,-3,30
COc1ccccc1OCCNC(=O)c1ccccc1C,-14,-2,3,3,-21
SMILES,DRD3 agonist,D1 potentiator,D1 ag,D1 antagonist,D3 antag
COc1ccc(N2C(=O)C3CCCN3C2c2ccc(Cl)cc2)cc1 (configuration not stated),3,-4,1,0,-6
CCOC(=O)C1=C(O)/C(=C/c2cn(CC(=O)N3CCCC3)c3ccccc23)SC1=Nc1ccccc1,2,-4,32*,-9,12
Cn1c(=O)oc2cc(S(=O)(=O)CCC(=O)NCc3ccc(Cl)cc3)ccc21,-1,-4,0,-4,/
COc1ccc(Nc2c3c(nc4ccc(NC(=O)/C=C/c5cccc(OC)c5OC)cc24)CCCC3)cc1OC,-21,0,2,2,/
COc1cccc(NC(=O)N2CCC(CN3CCOCC3)CC2)c1,-14,-3,2,3,/
CN(c1ccc(OCCOc2ccccc2Cl)cc1)S(=O)(=O)c1ccccc1,0,/,/,/,12
O=C(NCc1ccccc1Cl)C1CCCN(C(=O)c2cnn(-c3ccc(F)cc3)c2-n2cccc2)C1 (configuration not stated),4,-2,2,-4,/
COc1cc(Br)c(C(C)NC(=O)c2ccccc2)cc1OC (configuration not stated),40*,-1,4,2,-17
COc1ccc(-n2nnnc2S(=O)(=O)CC(=O)N2CCCCC2)cc1,-9,/,6,-6,-98*
CCCC(=O)N1CC(=O)Nc2ccc(Br)cc2C1c1ccc(F)cc1 (configuration not stated),-5,2,4,11,3
O=C(Cn1cnc2ccccc2c1=O)N1CCN(c2ccccc2)CC1,-6,-7,1,-36*,-16
CCOCCCNC(=O)c1ccc(CN2CCc3ccccc3C2)cc1,-2,/,/,/,-92*
CN1CCN(C(=O)C2=C[C@@H](c3csc4ccccc34)C[C@@H](OCc3ccc(CO)cc3)O2)CC1,-45,-2,41*,-5,-72*
CCn1c(=NC(=O)c2ccc3c(c2)OCCO3)sc2c(C)ccc(OC)c21,7,1,1,-2,/
CN1C(=O)C2(c3ccccc31)N(c1cccc(C(F)(F)F)c1)C(=O)CS2(=O)=O (configuration not stated),4,-3,5,1,/
COCCNc1c(-c2ccc(O)cc2)nc2ccc(Cl)cn12,5,-10,0,-41*,13
CCC(NC(=O)c1cc(COc2c(F)cccc2F)on1)c1ccncc1 (configuration not stated),-13,3,5,-1,-15
CCc1nc2ccccc2c(C(=O)OCC(=O)Nc2cccc(S(=O)(=O)NC3=NCCCCC3)c2)c1C,45*,-4,2,-7,92
O=C(c1cc2ccccc2o1)N1CCN(Cc2ccc3c(c2)OCO3)CC1,-20,-8,0,11,-104*
CCC(C)(C)C1CCC(=NNC(=S)Nc2ccccc2)CC1 (configuration not stated),-13,-6,2,-12,?
CCOC(=O)c1sc(NC(=O)c2cccc(S(=O)(=O)N3CCN(C)CC3)c2)cc1C,0,-5,15,-35*,-29
